Source: PubChem BioAssay AID588456 (National Center for Advancing Translational Sciences (NCATS), 2011)
Among all 390,000 compounds or so, about 55 (0.01%) were called active. Only a sample is shown. Unmarked numbers belong to inactive results. Calls come from the whole dose curve; as a rule, active = well fitted inhibition curve with a large enough effect; inconclusive = small, poorly fitted or top-dose-only effect; inactive = no such curve, though single readings can be large or run the other way.

These compounds were tested against Thioredoxin reductase 1, cytoplasmic (Rattus norvegicus) (UniProt O89049) (assay: qHTS Assay for Substrates of Mammalian Selenoprotein Thioredoxin Reductase 1 (TrxR1): qHTS). Conditions: purified TrxR1 substrate turnover, NADPH consumption readout; series mostly up to 114 µM.
Description: The selenoprotein thioredoxin reductase (TrxR; EC 1.8.1.9) is a FAD containing homodimeric pyridine nucleotide-disulfide oxidoreductase with many cellular roles. Together with NADPH and its prime substrate thioredoxin (Trx), the enzyme forms the core of the Trx system. The mammalian Trx system exerts a wide spectrum of functions including redox regulation, antioxidant defense, regulation of transcription factors as well as support of cell growth and replication. Many of these functions involve the reduction of Trx, which may subsequently reduce a number of different substrates including ribonucleotide reductase, peroxiredoxins or NFkB. Mammalian TrxR itself also has a broad substrate specificity, reducing both protein and non-protein substrates, including low molecular weight compounds such as dehydroascorbate, lipoic acid, ubiquinone, and juglone. In addition, several drugs in clinical use for anticancer treatment are indeed known to target TrxR1.
This BioAssay is a validation of an NADPH fluorescence-based, dual-purpose qHTS rTrxR1 assay designed to find potential inhibitors and substrates of rTrxR1. For this particular BioAssay, actives are potential substrate. See related BioAssay for inhibition data deposition.
NIH Molecular Libraries Probe Production Network [MLPCN]
NIH Chemical Genomics Center [NCGC]
Assay Provider: Elias Arner, Karolinska Institute
Assay protocol: 2 uL of reagents (buffer in column 4 as negative control and 90 nM rTrxR1 in columns 1-3 and 5-48) were dispensed into Greiner black solid-bottom 1,536-well assay plates, followed by 1 uL of NADPH (400 uM final concentration) to each well. The plates were centrifuged at 1000 rpm for 15 seconds and subsequently incubated for 5 min at room temperature (~22 deg C) to allow for rTrxR1 reduction. Compounds (23 nL) were then transferred via Kalypsys pin tool equipped with 1536-pin array (10 nL slotted pins, V&P Scientific, San Diego, CA). In addition, a duplicate 2-fold serial dilution of the control compounds auranofin, a known gold-based TrxR1 inhibitor, and juglone (5-hydroxy-1,4-naphthoquinone), a natural TrxR1 substrate, were pin-transferred to columns 2 and 3, respectively. After incubation for 15 min at room temperature (~22 deg C), 1 uL of selenite (400 uM final concentration) were dispensed to each well. The plate was immediately transferred to a ViewLux high-throughput CCD imager (PerkinElmer), wherein kinetic measurements of NADPH fluorescence (Ex 340 nm, Em 450 nm) were acquired (8 minute kinetic read, see Table 1). Read 1 was utilized to assess the capacity of a compound to serve as an rTrxR1 substrate, i.e. a decrease in NADPH fluorescence compared to the no-compound background is an indication of a substrate behavior for that particular compound. For inhibitory activity of a compound, delta values, computed as the difference in fluorescence intensity between the first and last reads of an 8-minute time kinetic window, were used. All reagents were diluted in an assay buffer consisting of 50 mM Tris-HCl, pH 7.5, 2 mM EDTA, and 0.01% Tween-20.
Throughout the screen, reagent bottle and all liquid lines were made light-tight to minimize reagent degradation. All screening operations were performed on a fully integrated robotic system (Kalypsys, San Diego, CA) containing one RX-130 and two RX-90 anthropomorphic robotic arms (Staubli, Duncan, SC). Library plates were screened starting from the lowest and proceeding to the highest concentration, and a 'double-pinning' step of the highest concentration was required to access higher concentrations of compounds. Vehicle-only plates, with DMSO being pin-transferred to the columns 5-48, were inserted uniformly at the beginning and the end of each library in order to monitor and record any shifts in the background, which can be affected by reagent dispensers or loss in enzyme activity over time. […]
% is set by controls: 0 for no effect and ±100 for the full control effect.
Note: nearly all actives have a fitted effect of over 50% in size.

Chain of Thioredoxin reductase 1, cytoplasmic (Rattus norvegicus) (O89049 whole entry, looked up): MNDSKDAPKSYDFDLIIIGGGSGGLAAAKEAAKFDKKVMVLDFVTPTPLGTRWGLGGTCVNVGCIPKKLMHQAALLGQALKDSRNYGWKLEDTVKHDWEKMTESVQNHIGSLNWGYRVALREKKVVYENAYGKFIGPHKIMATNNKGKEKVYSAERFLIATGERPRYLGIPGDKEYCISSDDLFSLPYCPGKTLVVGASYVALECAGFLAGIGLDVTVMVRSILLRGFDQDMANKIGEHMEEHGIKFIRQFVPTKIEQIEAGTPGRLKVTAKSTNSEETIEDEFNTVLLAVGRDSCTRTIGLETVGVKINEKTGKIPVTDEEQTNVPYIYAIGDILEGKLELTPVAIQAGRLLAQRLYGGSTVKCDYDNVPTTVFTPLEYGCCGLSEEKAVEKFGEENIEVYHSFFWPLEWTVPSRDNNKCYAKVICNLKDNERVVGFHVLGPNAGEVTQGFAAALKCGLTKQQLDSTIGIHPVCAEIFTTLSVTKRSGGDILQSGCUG

Compound | activity change, negative = substrate turnover
Cc1ccc(-c2nc(=N)sn2Cc2ccccc2)cc1 | inactive
C[N+]1(CC(=O)c2cccs2)CCOCC1 | inactive
COc1ccccc1OCCNCC(O)COc1cccc2[nH]c3ccccc3c12 (stereo unspecified) | inactive
CN(C)c1ccc(/C=c2\[nH]c(=O)/c(=C/c3ccc(N(C)C)cc3)[nH]c2=O)cc1 | inactive
Cc1ccc(-n2nc(C)c(C(=O)O)c2-n2cccc2)cc1 | inactive
OC(CBr)CN1CCCCC1 (stereo unspecified) | inactive
O=C(O)/C(=C/c1c(C(=O)O)[nH]c2cc(Cl)cc(Cl)c12)c1ccccc1 | inactive
Cc1ccc(-c2nnc(Nc3ccc(OCC(N)=O)cc3)c3ccccc23)cc1S(=O)(=O)NCC1CCCO1 (stereo unspecified) | inactive
CCc1cccc(NC(=O)c2cnc(N3CCOCC3)c3ccccc23)c1 | inactive
CCC(=O)N1CCc2cc(Br)cc(S(=O)(=O)NCc3ccc(Cl)cc3)c21 | inactive
Cc1cc2oc(C(=O)N(Cc3ccc(Cl)cc3)Cc3ccco3)c(C)c2cc1Cl | inactive
O=C(C[n+]1ccncc1)c1ccc2c(c1)CCCC2 | inactive
CNCCCOc1cc2nc(N3CCCN(C)CC3)nc(NC3CCN(C)CC3)c2cc1OC | inactive
C=CCNC(=O)c1ccc2nc(-c3ccco3)c(-c3ccco3)nc2c1 | inactive
Clc1cccc[n+]1CCCC[n+]1ccccc1Cl | inactive
Cc1ccc(NC(=O)c2ccc3[nH]c(C)cc(=O)c3c2)c(C)c1 | inactive
O=C(COC(=O)c1ccccc1OCCOc1ccccc1)Nc1cccc(Br)c1 | inactive
O=C1CC(c2ccc(F)cc2F)c2cc3c(cc2N1)OCO3 (stereo unspecified) | inactive
NS(=O)(=O)c1ccc(NC(=O)CSc2nnc3c(n2)[nH]c2ccccc23)cc1 | inactive
COc1cc2[nH]c(C)c(CCN3CCN(c4ccccc4)CC3)c2cc1OC | inactive
COc1ccc(CCNC(=O)CCCn2c(=O)c3ccccc3n(Cc3ccc(C)cc3)c2=O)cc1OC | inactive
Cc1ccc(-c2cc(N)n(Cc3cccc(Cl)c3)n2)cc1 | inactive
Oc1ccc(Cn2cc[nH]c2=S)cc1 | inactive
OCC(O)C(O)C(O)C(O)C=Nc1ccc(/C=C/c2ccnc3ccccc23)cc1 (stereo unspecified) | 5.9% [at 0.0914 µM]

Compound | activity change, negative = substrate turnover
CC(C)CNc1ncnc2c1nnn2C | inactive
CCN1CCN(c2ccc(/C=C/c3ccnc4ccccc34)cc2)CC1 | inactive
CCC(C(=O)Nc1cccc(-c2nc3cccnc3s2)c1C)c1ccccc1 (stereo unspecified) | inactive
COC(=O)c1scc(-c2ccccc2)c1S(=O)(=O)Nc1ccccc1 | inactive
C(=Nc1ccc(/C=C/c2ccnc3ccccc23)cc1)Nc1ccc(/C=C/c2ccnc3ccccc23)cc1 | inactive
COc1cc2nc(N3CCCN(C)CC3)nc(NC3CC3)c2cc1OC | inactive
Cc1ccc(Cl)cc1NC(=O)NC1COc2ccccc2C1 (stereo unspecified) | inactive
O=C(NCc1ccccc1)c1cccc(NC(=O)N2CCSc3ncccc32)c1 | inactive
CC1(C)CC(=O)c2cc(C(=O)NCc3ccccc3)c(=O)[nH]c2C1 | inactive
CCCCCCCNc1ccc(/C=C/c2ccnc3ccccc23)cc1 | inactive
O=C(CC1Oc2ccc(Cl)cc2NC1=O)NCc1ccccc1 (stereo unspecified) | inactive
CSc1cccc(NC(=O)CN2C(=O)CCc3cc(S(=O)(=O)N4CCCCC4)ccc32)c1 | inactive
Cc1ccc(NC2=C(c3ccc(C(F)(F)F)cc3)C(=O)c3ccccc32)cc1F | inactive
CNC(=O)c1ccc(-c2nc(CN3CCc4ccccc43)c(C)o2)cc1 | inactive
O=C(c1ccco1)N(Cc1cccs1)c1ccc(O)cc1 | inactive
S=c1[nH]c(=S)c2n[nH]nc2[nH]1 | -1.94% [at 0.0914 µM]
CC(C)(C)c1ccc(C(=O)C[N+]2(C)CCCc3ccccc32)cc1 (stereo unspecified) | inactive
O=C(O)C1=C/C(=C/C=[N+]2c3cc(O)c(O[C@H]4OC(CO)[C@@H](O)[C@@H](O)[C@@H]4O)cc3C[C@@H]2C(=O)[O-])C[C@H](C(=O)O)N1 (stereo partly specified) | inactive
CC1CC(C)CN(c2oc(-c3ccc(OCc4ccc(Cl)cc4)cc3)nc2C#N)C1 (stereo unspecified) | 6.36% [at 0.0914 µM]
c1ccc(Cn2nnc3c(N4CCCCC4)ncnc32)cc1 | inactive
CCC(=O)N1CCc2cc(S(=O)(=O)NC(C(=O)NCCc3ccc(C)cc3)C(C)C)ccc21 (stereo unspecified) | inactive
OCCNc1ncnc2oc(-c3ccco3)c(-c3ccco3)c12 | inactive
O=[N+]([O-])c1ccc(/C=C/c2ccc3cccnc3c2)cc1 | inactive
Cc1ccc(-c2nc3ccccn3c2Nc2ccc(F)cc2)o1 | inactive

Compound | activity change, negative = substrate turnover
O=C(Nc1ccc(O)c(-c2nc3ccccc3o2)c1)c1ccc(-c2cccc(Cl)c2)o1 | inactive
CCc1cccc(NC(=O)CN(C)S(=O)(=O)c2ccc3[nH]c4c(c3c2)CCCC4)c1 | inactive
COc1cc2nc(C#Cc3nc4cc(OC)c(OC)cc4[nH]3)[nH]c2cc1OC | inactive
NC(=O)Nc1ccc(/C=C/c2ccnc3ccccc23)cc1 | inactive
CCOC(=O)C1CCCN(C(=O)Cn2ncc3c(C)n(Cc4ccc(F)cc4)c(C)c3c2=O)C1 (stereo unspecified) | inactive
COc1ccc(/C=C/c2ccnc3ccccc23)cc1OC | inactive
O=C(Nc1ccc([N+](=O)[O-])cc1)c1cnn2c1NC(=C1CC1)C=C2C(F)F | inactive
COc1ccc(-c2nc(CN3CCC(C(=O)NCc4ccccc4)CC3)c(C)o2)cc1OC | inactive
Cc1c(CCO)sc[n+]1CC(=O)c1ccc2ccccc2c1 | inactive
CN(C)c1cccc2ccccc12 | inactive
O=C(Nc1ccc(Cl)cc1)c1cnn2c1NC(=C1CC1)C=C2C(F)F | inactive
O=C(Cn1cc(SCc2ccccc2)c2ccccc21)N1CCCCC1 | inactive
Cc1ccc(C(=O)Nc2ccc(OCc3cc(=O)n4c5c(sc4n3)CCCC5)cc2)cc1 | inactive
N#Cc1ccc[n+](CC(=O)c2ccc(O)c(O)c2)c1 | inactive
Cc1ccc(Nc2c(-c3ccc(C)s3)nc3ccccn23)cc1 | inactive
COc1ccc(S(=O)(=O)Nc2cccc3cccnc23)c(N)c1 | inactive
Cc1cccc(-c2nnc(SC(C)C(=O)Nc3ccccc3)n2C)c1 (stereo unspecified) | inactive
CCn1c(C)c(C)c2cc(C(=O)NCCc3cc(OC)ccc3OC)ccc21 | inactive
Cc1csc[n+]1CCC1CCCCC1 | inactive
CC(C)(C)C1CCC(NC(=O)c2cnn3c2NC(=C2CC2)C=C3C(F)F)CC1 (stereo unspecified) | inactive
O=[N+]([O-])c1ccc(S(=O)(=O)N2CCN(c3nc(-c4ccccc4)nc4ccccc34)CC2)cc1 | inactive
Cc1cccc(-n2ccnc2SCC(=O)Nc2cc(C(F)(F)F)ccc2Cl)c1 | inactive
CN1CCN(/[N+]([O-])=N/Oc2ccc([N+](=O)[O-])cc2[N+](=O)[O-])CC1 | inactive
COc1cc2nc(N3CCCN(C)CC3)nc(NC(C)C)c2cc1OC | inactive

Compound | activity change, negative = substrate turnover
CN(N=O)c1ccc(C=C2c3ccccc3-c3ccccc32)cc1 | inactive
COc1ccc(-c2nc(=N)sn2-c2ccccc2)cc1 | inactive
CN(C)c1ccc(/C=C/c2c3ccccc3nc3ccccc23)cc1 | inactive
CN(C)c1cc2c(Nc3ccc4c(cnn4Cc4ccccc4)c3)ncnc2cn1 | inactive
CC(C)(C)n1ncc2c(=O)n(Cc3ccc(C(=O)c4ccccc4)cc3)cnc21 | inactive
CC(C)(C)OC(=O)N(Cc1ccco1)S(=O)(=O)c1ccccc1Br | inactive
CC(=O)c1ccc[n+](C(C)CCC(C)[n+]2cccc(C(C)=O)c2)c1 (stereo unspecified) | 4.01% [at 0.0914 µM]
CCOc1ccc(CCNC(=O)c2csc3c2CCCCC3)cc1 | inactive
CN(C(=N)N)c1ccc(/C=C2\C=Cc3ccccc32)cc1 | inactive
Cc1cccc(-n2ncc(C(=O)N3CCc4ccccc4C3)c2C2CCN(C(=O)OC(C)(C)C)CC2)c1 | inactive
Cc1cccc(NC(=O)CSc2nc3c(oc4ccccc43)c(=O)n2-c2ccc(F)cc2)c1 | inactive
COc1cc(CNCCSc2nnnn2C)ccc1OCc1c(F)cccc1Cl | 7.47% [at 11.4 µM]
CC1(C)Cc2ccccc2-c2c[nH]c(=O)n21 | inactive
O=C(c1ccc2c(=O)n(Cc3ccco3)c(=S)[nH]c2c1)N1CCCC1 | inactive
N#Cc1ccc[n+](CC(=O)c2ccc(F)cc2)c1 | inactive
Nc1ncnc2nnsc12 | 7.52% [at 0.0914 µM]
Oc1ccc(Br)cc1C1C=C(c2ccc3c(c2)OCO3)NC(c2ccc(Cl)cc2)N1 (stereo unspecified) | 6.51% [at 0.0914 µM]
COc1cc(CN(CC2CCCO2)C(=O)c2ccccc2F)cc(OC)c1OC (stereo unspecified) | inactive
ClC/C=C/C[n+]1ccccc1Cl | inactive
CCOC(=O)c1c(C)oc2ccc(N(C(=O)c3ccncc3)S(=O)(=O)c3ccc(CC)cc3)cc12 | inactive
CCCCC(CCCC)c1ccc(C=Nc2ccc(/C=C/c3ccnc4ccccc34)cc2)cc1 | inactive
COc1cc(OC)c(/C=C/c2ccnc3ccccc23)c(OC)c1 | inactive
CCOC(=O)c1cccc(NC(=O)c2cc(S(=O)(=O)N3CCCC(C)C3)cn2C)c1 (stereo unspecified) | inactive
O=C(Nc1ccccc1)c1ccccc1OCc1ccccc1 | inactive
